# Measurements from paper PMC4552634, “A New Set of Chemical Starting Points with Plasmodium falciparum Transmission-Blocking Potential for Antimalarial Drug Discovery” (PLoS ONE, 2015).
# Among all 13,000 compounds or so, about 3,200 (25%) showed an effect of 50% or more. Some of the results follow.
# Tested on: P. falciparum stage V gametocytes
# Parameters: BacTiter-Glo ATP luminescence viability of purified stage V gametocytes in 384-well plates, per cent inhibition versus DMSO
# Details: 48 h, 5 µM; inhibitor
row,Structure (SMILES),% Inhibition [%]
1,CCCCC([C@@H](Cc1ccc2ccccc2c1)C(=O)N[C@H](C(=O)NC)C(C)(C)C)N(O)C=O (stereo partly drawn) [TCMDC-140405],29.38
2,COc1ccc2nccc([C@@H](O)CN3CCC(NCc4ccc5c(c4)NC(=O)C(C)S5)CC3)c2c1 (stereo partly drawn) [TCMDC-141222],79.58
3,NCc1cccc(-c2cccc(CN(C(=O)Nc3ccccc3)C3CCN(Cc4ccccc4)CC3)c2)c1 [TCMDC-140583],102.4
4,COc1ccccc1C1CC(c2ccc(Br)cc2)=NN1C(=O)c1ccccc1 (stereo not drawn) [TCMDC-125622],32.36
5,CC1CCN(Cc2c(O)ccc3c(CN4CCC(C)CC4)c(O)ccc23)CC1 [TCMDC-137584],-14.01
6,COc1cccc(-c2cc3c(NCc4ccncc4)nccc3s2)c1 [TCMDC-135200],-6.172
7,O=C(Nc1cccc(-c2ccc(CN3CCC(O)CC3)cc2)c1)c1ccc(Cl)cc1 [TCMDC-132633],-6.492
8,CCCCCCn1c(Sc2ccc(C#N)c([N+](=O)[O-])c2)nnc1-c1cccs1 [TCMDC-135586],11.04
9,CC(C)Cn1ncc2c3c(N)nc(N)nc3ccc21 [TCMDC-137970],3.163
10,CC1CCC(C[C@@H](C(=O)N[C@H](C(=O)Nc2nccs2)[C@@H](C)O)[C@H](CCC(F)(F)F)N(O)C=O)CC1 (stereo partly drawn) [TCMDC-138352],2.054
11,CC(=O)Oc1cc(C(=O)Nc2ccc(Cl)cc2)cc2ccccc12 [TCMDC-123708],7.424
12,C=CC12CCN(CC1)C(C(O)c1ccnc3ccc(OC)cc13)C2 (stereo not drawn) [TCMDC-124047],-22.19
13,Cc1ccccc1C1CCN(c2ccc(NC(=O)c3ccc(Cl)nc3)cc2)CC1 [TCMDC-134586],25.08
14,COc1ccc(NC(=O)[C@H](Cc2ccccc2)Nc2cc(C)nc(NCCc3cccs3)n2)cc1 [TCMDC-134873],39.58
15,Cc1cc(N2CCCC2)nc(Nc2ccc(NC(=O)C(C)C)cc2)n1 [TCMDC-124970],-2.67
16,O=C(c1cccc(-c2noc(C(F)(F)F)n2)c1)N1CCN(c2nsc3ccccc23)CC1 [TCMDC-132425],-18.4
17,COC(=O)c1ccc(CC(C)NCC(O)c2ccc(Cl)c(Cl)c2)cc1 (stereo not drawn) [TCMDC-131431],21.35
18,Cc1cccc2[nH]c(-c3ccc(-c4cccc(CNCc5cccc(N)c5)c4)cc3)nc12 [TCMDC-132934],83.13
